# Results published in PubChem BioAssay AID488969 (Vanderbilt High Throughput Screening Facility, 2010).
# Values joined by “and” are separate entries in the source; they are usually repeats but may differ in a detail not shown here. Identical values can stand only once. In all, about 110,000 compounds were measured (“z-score”: median about -0.1, highest 2% from about 2 on). Shown is part of a subset that was picked to be rich in the highest values. Active and inactive are the calls of the source.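 The calls were made as follows: active = z-score in the third read window above 3 or below -3; inactive = the rest.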
# Molecular target: Metabotropic glutamate receptor 8 (Rattus norvegicus) (UniProt P70579)
# Sequence (P70579 whole entry, looked up): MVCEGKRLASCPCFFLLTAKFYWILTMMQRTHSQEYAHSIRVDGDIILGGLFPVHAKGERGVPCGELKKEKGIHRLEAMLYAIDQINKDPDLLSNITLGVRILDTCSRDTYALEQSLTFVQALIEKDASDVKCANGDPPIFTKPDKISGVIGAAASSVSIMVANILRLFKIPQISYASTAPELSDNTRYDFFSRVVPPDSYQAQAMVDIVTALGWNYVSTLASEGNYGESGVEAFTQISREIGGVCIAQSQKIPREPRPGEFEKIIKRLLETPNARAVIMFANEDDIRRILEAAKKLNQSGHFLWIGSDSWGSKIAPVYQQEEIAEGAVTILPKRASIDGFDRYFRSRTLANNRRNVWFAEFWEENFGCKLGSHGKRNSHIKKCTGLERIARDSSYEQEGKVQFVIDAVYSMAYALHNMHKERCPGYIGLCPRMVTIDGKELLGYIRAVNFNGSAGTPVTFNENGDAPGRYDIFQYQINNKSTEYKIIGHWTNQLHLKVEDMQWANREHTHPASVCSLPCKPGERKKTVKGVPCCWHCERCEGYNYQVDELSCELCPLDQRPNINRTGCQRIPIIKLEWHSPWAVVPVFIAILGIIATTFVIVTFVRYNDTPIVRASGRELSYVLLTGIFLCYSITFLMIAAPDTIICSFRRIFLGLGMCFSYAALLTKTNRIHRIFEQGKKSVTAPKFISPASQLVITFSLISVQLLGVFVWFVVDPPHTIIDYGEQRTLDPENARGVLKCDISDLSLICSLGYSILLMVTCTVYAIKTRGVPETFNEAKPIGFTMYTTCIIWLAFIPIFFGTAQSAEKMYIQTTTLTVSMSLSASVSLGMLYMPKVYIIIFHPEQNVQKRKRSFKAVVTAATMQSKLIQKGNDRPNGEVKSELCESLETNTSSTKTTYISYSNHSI
# Experiment: mGluR8 Gi/Go-coupled signaling modulation – cell-based, rat, thallium flux, HTS, primary screen (AID 488969)
# Details: HEK293 rat mGluR8, GIRK (G protein-gated inwardly rectifying potassium channel) thallium flux, FluoZin2; at 10 µM; stronger effect = higher value; submaximal glutamate (EC20) added with thallium
row,SMILES,z-score
1,COc1ccccc1-n1c(SCC(=O)N2CCCCC2)nnc1-c1ccccc1O,-0.514
2,CON(c1nc(Cl)nc(N(C)C)n1)S(=O)(=O)c1ccccc1Cl,2.79
3,CCOC(=O)c1c(CSC(=N)N)n(-c2ccc(C)cc2)c2cc(Br)c(OC(C)=O)cc12,1.29
4,CC1=C/C(=N\OS(=O)(=O)c2ccccc2)C(C)=CC1=O,-0.189
5,CCOC(=O)C1=C(NC(=S)NC(=O)c2ccccc2)c2ccccc2CC1(C)C,5.58 (active)
6,CCc1ccc(C(C)NC(=O)/C=C/c2ccc(Br)cc2)cc1 (stereo not given),-0.0914
7,CC(=O)c1ccc(NC2CC(O)C(O)CO2)cc1 (stereo not given),2.32
8,CSC1=N/C(=C\c2ccc(C)cc2)C(=O)S1,-0.344
9,CC(/C=N/n1c(-c2ccc(C)cc2)n[nH]c1=S)=C\c1ccco1,0.323
10,CCOC(=O)c1c(C)nc2c(c1-c1ccc(Cl)cc1)C(=O)CC(C)(C)C2,-1.24
11,O=c1[nH][nH]c(-c2ccccc2)c1C=Nc1ccccc1,-0.278
12,COC(=O)c1cc2sccc2n1CC(=O)N1CCCc2ccccc21,2.64
13,Cc1ccc(C2CC2c2n[nH]c(=S)n2-c2ccc(Cl)cc2)cc1 (stereo not given),2.95
14,Cc1cc(NC(=O)c2ccc3c(c2)C(=O)N(C2CCCCC2)C3=O)no1,0.19
15,CC(/C=C\c1cccnc1)=C/C(=O)O,-0.175 and 6.26 (active)
16,O=C(Nc1ccccc1)c1cccc(N2C(=O)CCC2=O)c1,-0.0312
17,O=C(O)C1C2C=CC(C2)C1C(=O)NC1CCN(Cc2ccccc2)CC1 (stereo not given),0.581
18,CCC(=O)Nc1nnc(-c2ccc(OC)cc2)o1,-0.442
19,Cc1ccc(CCSc2ccc(C(C)C)cc2)cn1,-0.399
20,CCOC(=O)N1CCN(CC(O)COCc2ccc(OC)c(OC)c2)CC1 (stereo not given),0.0416
21,Cc1cccc(CCNC(=O)C2CCC(CNc3c(N4CCCC4)c(=O)c3=O)CC2)c1 (stereo not given),-0.262
22,Cc1ccc(C(=O)OCC(=O)N2CC(=O)Nc3ccccc32)s1,0.331
23,CN(C)C(=S)Nn1c(-c2ccccc2)nc2ccccc2c1=O,-0.411
24,CCOC(=O)/C(C#N)=C/c1cc2ccccc2nc1Cl,-0.3
25,CCC(C)n1ncn(-c2ccc(N3CCN(c4ccc(OC)cc4)CC3)cc2)c1=O (stereo not given),-0.724
26,COc1ccc(C)cc1S(=O)(=O)Nc1cccc(Cl)c1Cl,3.68 (active)
27,CCNC(=S)N/N=C(\C)c1ccc(N2CCOCC2)cc1,0.245
28,CC1Cc2ccccc2N1C(=O)CSc1ccccc1 (stereo not given),-0.501

row,SMILES,z-score
1,CCOC(=O)C1=NN(C(=O)c2ccccc2)C(O)(c2ccc(C)cc2)C1 (stereo not given),10.5 (active)
2,CCCCSc1nc(N)c(NC(=O)c2ccco2)c(=O)[nH]1,3.07 (active)
3,Cn1c(N)c(C(=O)CCl)c(=O)n(C)c1=O,0.0911
4,O=C1NC(=S)SC1=C1CCCC1,1.36
5,CC1(C)NC(=O)N(CC(O)CN2CCCCC2)C1=O (stereo not given),0.323
6,CC1(C)Cc2nc(NCCCO)c(C#N)cc2CO1,2.93
7,CCCCn1nnc(NC(=O)COc2ccc(Cl)c(C)c2)n1,0.0561
8,CN(C(=S)NC(=O)CCCOc1ccc(Cl)cc1Cl)c1ccccc1,4 (active)
9,O=C(CCSc1ccc(Cl)cc1)N1CCOCC1,-0.207
10,Cc1nn(-c2ccc(C(=O)O)cc2)c(C)c1Oc1ccccc1O,-0.318
11,O=C1CN(C(=O)CSc2nc3ccccc3n2CCc2ccccc2)c2ccccc2N1,-0.346
12,Cc1ccc(C)c(NC(=O)CCC(=O)NNC(=O)c2cccc([N+](=O)[O-])c2)c1,0.265
13,CNc1ccc(Br)cc(C(=O)/C=C/c2cccc(OC)c2)c1=O,-0.351
14,Clc1cccc2c1Sc1ccccc1CC2N1CCNCC1 (stereo not given),0.386
15,COc1ccc(CNC(=O)C2CCN(S(=O)(=O)c3c(C)n[nH]c3C)CC2)cc1,-0.115
16,O=C(COc1ccccc1Cl)Nc1cc(Cl)ccc1Oc1ccccc1,-0.0408
17,Cc1ccc(-c2cc(C(=O)Nc3ccccc3C)c3ccccc3n2)o1,0.279
18,COC1CCCCC1Nc1cc(C)cc(C)c1 (stereo not given),-0.0687
19,CCOc1ccccc1NC(=S)NC(=O)CCCOc1ccc(Cl)cc1Cl,-0.0571
20,O=C(NNS(=O)(=O)c1ccc(F)c(Cl)c1)c1cccc(S(=O)(=O)N2CCOCC2)c1,-0.0447
21,CC(C)COC(=O)C(C#N)c1nc2ccccc2nc1N1CCN(Cc2ccccc2)CC1 (stereo not given),-0.213
22,CCOc1ccc2nc(SCC(=O)c3ccccc3)sc2c1,0.303
23,O=C(CS(=O)(=O)c1ccc2ccccc2c1)Nc1ccccc1Cl,-0.351
24,O=C(/C=C/c1ccc2c(c1)OCCCO2)c1ccccc1O,0.562
25,CC(C)(C)C(=O)NC(=S)NCCc1ccccc1,-0.0291
26,Cc1cccc2sc(NC(=O)CN3C(=O)c4ccccc4C3=O)nc12,-0.16
27,CSc1ccc(Cc2ccc(Cl)cc2Cl)nn1,-0.154
